Data as given in paper PMC11995724, “Antibiotic target discovery by integrated phenotypic and activity-based profiling of electrophilic fragments” (Cell chemical biology, 2025).
About 110 (3.4%) of roughly 3,200 compounds showed an effect of 50% or more. Many of the other results were omitted from the sample, so strong results are more common in it than they were.

These compounds were tested on T1, V. cholerae SAD30. Conditions: relative growth, OD600, LB; 25 µM; inhibitor.
T1 construct: SAD30
Parameters: species or system S. aureus MSSA476 (TSB) or V. cholerae SAD30 (LB); 384-well bacterial growth screen at 25 uM, OD600 relative to DMSO control

Going from `N#CC(=Cc1c(F)cccc1F)C(=O)Nc1ccccc1F` [9-J12, 2-cyano-3-(2,6-difluorophenyl)-N-(2-fluorophenyl)prop-2-enamide] to `Cn1cc(C=C(C#N)C(=O)Nc2ccccc2F)c(-c2ccncc2)n1` [9-L15, 2-cyano-N-(2-fluorophenyl)-3-[1-methyl-3-(pyridin-4-yl)-1H-pyrazol-4-yl]prop-2-enamide], the “% of control remaining” value falls from 94.2896% to 89.6669%.

Compared with `O=C(CCl)NC1CCCc2nc(-c3ccccc3)sc21` (centres unmarked) [7-B04, 2-chloro-N-(2-phenyl-4,5,6,7-tetrahydro-1,3-benzothiazol-7-yl)acetamide], `CC(Cl)C(=O)NCc1cc(-c2ccccc2)on1` (centres unmarked) [7-A13, 2-chloro-N-[(5-phenyl-1,2-oxazol-3-yl)methyl]propanamide] is lower in “% of control remaining” value: 86.833% for the first, 82.868% for the second.

Compared with `CCCn1c(C)cc(C=C(C#N)C(=O)N2CCC2)c1C` [8-L08, 2-(azetidine-1-carbonyl)-3-(2,5-dimethyl-1-propyl-1H-pyrrol-3-yl)prop-2-enenitrile], `CCCn1c(C)cc(C=C(C#N)C(=O)Nc2ccc3c(c2)OCO3)c1C` [9-G07, N-(1,3-dioxaindan-5-yl)-2-cyano-3-(2,5-dimethyl-1-propyl-1H-pyrrol-3-yl)prop-2-enamide] is higher in “% of control remaining” value: 60.707% for the first, 88.5792% for the second.

First: COC(=O)c1sccc1N1C(=O)C=CC1=O [10-A07, methyl 3-(2,5-dioxo-2,5-dihydro-1H-pyrrol-1-yl)thiophene-2-carboxylate]
Second: Cc1cc(C(=O)O)ccc1N1C(=O)C=CC1=O [10-G22, 4-(2,5-dioxo-2,5-dihydro-1H-pyrrol-1-yl)-3-methylbenzoic acid]
The “% of control remaining” value of the first is lower: 26.4952% for the first, 102.864% for the second.

Compared with `Cc1cc(C(=O)C(C)Cl)c(C)n1Cc1ccco1` (centres unmarked) [10-E06, 2-chloro-1-{1-[(furan-2-yl)methyl]-2,5-dimethyl-1H-pyrrol-3-yl}propan-1-one], `COCCn1c(C)cc(C(=O)CCl)c1C` [10-D13, 2-chloro-1-[1-(2-methoxyethyl)-2,5-dimethyl-1H-pyrrol-3-yl]ethan-1-one] is higher in “% of control remaining” value: 94.9153% for the first, 99.9026% for the second.

Going from `Cc1ccc(NC(=O)CCl)cc1[N+](=O)[O-]` [4-M13, 2-chloro-N-(4-methyl-3-nitrophenyl)acetamide] to `O=C(CCl)Nc1cc(Cl)cc(Cl)c1` [4-K09, 2-chloro-N-(3,5-dichlorophenyl)acetamide], the “% of control remaining” value falls from 93.6813% to 84.8825%.

First: COC(=O)c1cc(C(=O)CCl)c(C)o1 [10-G13, methyl 4-(2-chloroacetyl)-5-methylfuran-2-carboxylate]
Second: Cc1oc(C(=O)O)cc1C(=O)CCl [10-M21, 4-(2-chloroacetyl)-5-methylfuran-2-carboxylic acid]
The “% of control remaining” value of the first is lower: 43.6392% for the first, 100.37% for the second.

Compared with `Cc1oc(C(N)=O)cc1C(=O)CCl` [10-M05, 4-(2-chloroacetyl)-5-methylfuran-2-carboxamide], `NC(=O)c1coc(C(=O)CCl)c1` [10-C05, 5-(2-chloroacetyl)furan-3-carboxamide] is higher in “% of control remaining” value: 20.4169% for the first, 96.1621% for the second.

First: CCc1ccc(CC)c(C(=O)CCl)c1 [10-H14, 2-chloro-1-(2,5-diethylphenyl)ethan-1-one]
Second: O=C(CCl)Cc1ccc(Cl)c(Cl)c1 [10-E15, 1-chloro-3-(3,4-dichlorophenyl)propan-2-one]
The “% of control remaining” value of the first is higher: 95.8504% for the first, 25.5601% for the second.

First: CCc1ccc(OC(C)C(=O)N2CCN(C(=O)C(C)Cl)CC2)cc1 (centres unmarked) [6-H16, 1-[4-(2-chloropropanoyl)piperazin-1-yl]-2-(4-ethylphenoxy)propan-1-one]
Second: COc1ccc2c(c1)OCCN(C(=O)C(C)Cl)C2 (centres unmarked) [7-E04, 2-chloro-1-(8-methoxy-2,3,4,5-tetrahydro-1,4-benzoxazepin-4-yl)propan-1-one]
The “% of control remaining” value of the first is higher: 86.302% for the first, 86.04% for the second.

Compared with `C=CC(=O)N1CCC(C(=O)Nc2ccc3c(c2)CCN3C(N)=O)CC1` [3-E16, 5-[1-(prop-2-enoyl)piperidine-4-amido]-2,3-dihydro-1H-indole-1-carboxamide], `C=CC(=O)Nc1ccc(Cl)cc1F` [1-I10, N-(4-chloro-2-fluorophenyl)prop-2-enamide] is lower in “% of control remaining” value: 90.5017% for the first, 88.0419% for the second.

Going from `C=CC(=O)NC(c1nc(C)cs1)C1CC1` (centres unmarked) [3-D21, N-[cyclopropyl(4-methyl-1,3-thiazol-2-yl)methyl]prop-2-enamide] to `C=CC(=O)NCc1cscn1` [1-I07, N-[(1,3-thiazol-4-yl)methyl]prop-2-enamide], the “% of control remaining” value falls from 100.912% to 90.1345%.

Compared with `CC(Cl)C(=O)Nc1ccc(F)c(F)c1F` (centres unmarked) [4-O08, 2-chloro-N-(2,3,4-trifluorophenyl)propanamide], `Cc1ccc(NC(=O)C2(CNC(=O)C(C)Cl)CCCC2)cc1C` (centres unmarked) [7-J13, 1-[(2-chloropropanamido)methyl]-N-(3,4-dimethylphenyl)cyclopentane-1-carboxamide] is lower in “% of control remaining” value: 95.579% for the first, 74.8059% for the second.

Compared with `C=CC(=O)NCCCc1conc1C` [2-N13, N-[3-(3-methyl-1,2-oxazol-4-yl)propyl]prop-2-enamide], `C=CC(=O)NCCc1ccn(-c2ccc(F)cc2)n1` [2-P03, N-{2-[1-(4-fluorophenyl)-1H-pyrazol-3-yl]ethyl}prop-2-enamide] is higher in “% of control remaining” value: 87.88% for the first, 113.818% for the second.

First: O=C1CCc2cc(C(=O)CCl)ccc2N1 [10-M03, 6-(2-chloroacetyl)-1,2,3,4-tetrahydroquinolin-2-one]
Second: O=C1CCCc2cc(C(=O)CCl)ccc2N1 [10-M20, 7-(2-chloroacetyl)-2,3,4,5-tetrahydro-1H-1-benzazepin-2-one]
The “% of control remaining” value of the first is lower: 23.534% for the first, 94.6035% for the second.

Going from `CC1(C)C(=O)Nc2ccc(C(=O)CCl)cc21` [10-N21, 5-(2-chloroacetyl)-3,3-dimethyl-2,3-dihydro-1H-indol-2-one] to `O=C1CCc2cc(C(=O)CCl)c(F)cc2N1` [10-O20, 6-(2-chloroacetyl)-7-fluoro-1,2,3,4-tetrahydroquinolin-2-one], the “% of control remaining” value rises from 35.0672% to 36.6258%.

Compared with `C=CC(=O)NCc1c(Cl)c(C(F)(F)F)nn1C` [2-J07, N-{[4-chloro-1-methyl-3-(trifluoromethyl)-1H-pyrazol-5-yl]methyl}prop-2-enamide], `O=C(CCl)N1CCC1c1cccc(F)c1` (centres unmarked) [5-K10, 2-chloro-1-[2-(3-fluorophenyl)azetidin-1-yl]ethan-1-one] is lower in “% of control remaining” value: 87.88% for the first, 86.5819% for the second.

Compared with `CC(Cl)C(=O)N1CCN(C(=O)C(F)(F)F)C2(CCCCC2)C1` (centres unmarked) [7-K06, 2-chloro-1-[1-(2,2,2-trifluoroacetyl)-1,4-diazaspiro[5.5]undecan-4-yl]propan-1-one], `CC(Cl)C(=O)N(C)C[C@@H]1C[C@H](F)CN1c1ccnc(N(C)C)n1` (stereo partly drawn) [7-K16, 2-chloro-N-{[(2S,4S)-1-[2-(dimethylamino)pyrimidin-4-yl]-4-fluoropyrrolidin-2-yl]methyl}-N-methylpropanamide] is lower in “% of control remaining” value: 75.3345% for the first, 71.1052% for the second.

First: CC(C#N)Oc1ccc(C=C(C#N)C(=O)Nc2ccccc2Cl)cc1 (centres unmarked) [9-E05, N-(2-chlorophenyl)-2-cyano-3-[4-(1-cyanoethoxy)phenyl]prop-2-enamide]
Second: C=CCNC(=O)C(C#N)=Cc1cccc2ccccc12 [9-L10, 2-cyano-3-(naphthalen-1-yl)-N-(prop-2-en-1-yl)prop-2-enamide]
The “% of control remaining” value of the first is higher: 89.259% for the first, 88.3073% for the second.

Compared with `Cc1ccc(C)c(N2C(=O)C=CC2=O)c1` [10-F13, 1-(2,5-dimethylphenyl)-2,5-dihydro-1H-pyrrole-2,5-dione], `Cc1ccc(N2C(=O)C=CC2=O)c(C)c1` [10-N07, 1-(2,4-dimethylphenyl)-2,5-dihydro-1H-pyrrole-2,5-dione] is lower in “% of control remaining” value: 31.3267% for the first, 22.5989% for the second.

First: Cc1ccc2nc(-c3ccc(N4C(=O)C=CC4=O)cc3)sc2c1 [10-K18, 1-[4-(6-methyl-1,3-benzothiazol-2-yl)phenyl]-2,5-dihydro-1H-pyrrole-2,5-dione]
Second: Cc1ccc(CC(=O)CCl)cc1 [10-O13, 1-chloro-3-(4-methylphenyl)propan-2-one]
The “% of control remaining” value of the first is lower: 99.1233% for the first, 100.058% for the second.

Compared with `CC(C)c1ccc(CC(=O)CCl)cc1` [10-I17, 1-chloro-3-[4-(propan-2-yl)phenyl]propan-2-one], `CC(C)(C)c1ccc(CC(=O)CCl)cc1` [10-G19, 1-(4-tert-butylphenyl)-3-chloropropan-2-one] is higher in “% of control remaining” value: 115.644% for the first, 116.579% for the second.

Going from `O=C(CCl)Cc1cccc(Cl)c1` [10-E17, 1-chloro-3-(3-chlorophenyl)propan-2-one] to `Cc1cccc(CC(=O)CCl)c1` [10-I19, 1-chloro-3-(3-methylphenyl)propan-2-one], the “% of control remaining” value rises from 7.481% to 92.7333%.

First: O=C(CCl)Cc1cccc(F)c1 [10-C11, 1-chloro-3-(3-fluorophenyl)propan-2-one]
Second: O=C(Cc1cccc(F)c1)N1CCSSCC1 [10-L21, 1-(1,2,5-dithiazepan-5-yl)-2-(3-fluorophenyl)ethan-1-one]
The “% of control remaining” value of the first is lower: 7.637% for the first, 98.8116% for the second.

Compared with `O=C(CCl)Cc1cc(Cl)cc(Cl)c1` [10-I15, 1-chloro-3-(3,5-dichlorophenyl)propan-2-one], `O=C(CCl)NCCc1cccc(Cl)c1` [5-O05, 2-chloro-N-[2-(3-chlorophenyl)ethyl]acetamide] is higher in “% of control remaining” value: 20.7286% for the first, 115.33% for the second.
